# In PMC11574364:
# How the values were obtained:
# Experiment in all cases: protein domain microarray probed with biotinylated miRNA; Domain array: 20 mM Tris-HCl pH 7.4, 200 mM KCl, 0.2 mM EDTA, 0.05% NP40, 2 ug/ul heparin, overnight 4 C. ORF array: PBS pH 7.0 with RNase inhibitor, 100 ng RNA; high values mean tight binding
# Conditions in all cases: ssRNA
# RBMXL3 = RBMXL3 (Homo sapiens, UniProt Q8N7X1)
# ROD1(3-4) = ROD1(3-4) (Homo sapiens, UniProt O95758)
# PSPC1 = biological target: T1, PSPC1 (Homo sapiens, UniProt Q8WXF1)
# T1 sequence: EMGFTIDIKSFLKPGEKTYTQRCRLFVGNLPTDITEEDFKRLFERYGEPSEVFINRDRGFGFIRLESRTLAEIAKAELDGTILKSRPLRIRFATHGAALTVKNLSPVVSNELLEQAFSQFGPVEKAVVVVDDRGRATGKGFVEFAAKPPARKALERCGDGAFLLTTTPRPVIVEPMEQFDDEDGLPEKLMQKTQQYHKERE
# TDRD10 = biological target: T2, TDRD10 (Homo sapiens, UniProt Q5VZ19)
# T2 sequence: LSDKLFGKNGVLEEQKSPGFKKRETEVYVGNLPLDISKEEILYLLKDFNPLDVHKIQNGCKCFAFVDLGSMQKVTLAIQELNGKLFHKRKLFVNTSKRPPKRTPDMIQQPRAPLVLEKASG
# MASK-BP3 = biological target: T3, MASK-BP3 (Homo sapiens, UniProt Q8IWZ3)
# T3 sequence: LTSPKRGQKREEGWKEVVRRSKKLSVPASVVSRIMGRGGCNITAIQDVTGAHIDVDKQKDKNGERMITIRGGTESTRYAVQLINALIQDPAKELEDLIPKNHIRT
# TRA2A = biological target: T4, TRA2A (Homo sapiens, UniProt Q13595)
# T4 sequence: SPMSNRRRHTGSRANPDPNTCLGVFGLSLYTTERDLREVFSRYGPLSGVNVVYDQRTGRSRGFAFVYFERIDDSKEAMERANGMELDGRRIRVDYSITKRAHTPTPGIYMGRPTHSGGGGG
# SFRS7 = biological target: T5, SFRS7 (Homo sapiens, UniProt Q16629)
# T5 sequence: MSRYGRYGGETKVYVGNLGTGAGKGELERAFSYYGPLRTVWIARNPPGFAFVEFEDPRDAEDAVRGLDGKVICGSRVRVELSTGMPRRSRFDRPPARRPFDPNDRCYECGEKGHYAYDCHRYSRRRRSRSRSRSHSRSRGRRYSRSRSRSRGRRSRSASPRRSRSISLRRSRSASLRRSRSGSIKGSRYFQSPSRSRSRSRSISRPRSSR
# snRNP 70 = snRNP 70 (Homo sapiens, UniProt P08621)
# SRRP35 = SRRP35 (Homo sapiens, UniProt Q8WXF0)
# RDBP = RDBP (Homo sapiens, UniProt P18615)
# hnRNP K(3) = hnRNP K(3) (Homo sapiens, UniProt P61978)
# RBM35A = biological target: T6, RBM35A (Homo sapiens, UniProt Q6NXG1)
# T6 sequence: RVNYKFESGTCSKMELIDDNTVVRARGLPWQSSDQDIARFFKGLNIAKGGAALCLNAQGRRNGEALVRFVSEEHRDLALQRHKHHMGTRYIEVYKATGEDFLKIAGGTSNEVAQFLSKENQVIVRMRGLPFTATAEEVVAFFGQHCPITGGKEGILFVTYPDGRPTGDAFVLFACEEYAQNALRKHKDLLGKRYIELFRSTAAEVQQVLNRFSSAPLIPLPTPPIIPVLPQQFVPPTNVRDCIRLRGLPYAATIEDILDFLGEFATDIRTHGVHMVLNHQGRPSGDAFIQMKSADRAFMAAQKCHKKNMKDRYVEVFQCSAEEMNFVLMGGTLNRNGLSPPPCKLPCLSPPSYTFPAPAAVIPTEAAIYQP
# RKHD2(1-2) = biological target: T7, RKHD2(1-2) (Homo sapiens, UniProt Q5U5Q3)
# T7 sequence: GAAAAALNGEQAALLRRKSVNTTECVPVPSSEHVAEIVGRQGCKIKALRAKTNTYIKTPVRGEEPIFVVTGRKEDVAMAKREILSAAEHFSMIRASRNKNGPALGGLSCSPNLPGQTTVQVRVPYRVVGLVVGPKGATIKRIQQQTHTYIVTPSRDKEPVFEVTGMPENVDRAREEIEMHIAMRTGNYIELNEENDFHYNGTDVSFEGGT
# RBM35B = biological target: T8, RBM35B (Homo sapiens, UniProt Q9H6T0)
# T8 sequence: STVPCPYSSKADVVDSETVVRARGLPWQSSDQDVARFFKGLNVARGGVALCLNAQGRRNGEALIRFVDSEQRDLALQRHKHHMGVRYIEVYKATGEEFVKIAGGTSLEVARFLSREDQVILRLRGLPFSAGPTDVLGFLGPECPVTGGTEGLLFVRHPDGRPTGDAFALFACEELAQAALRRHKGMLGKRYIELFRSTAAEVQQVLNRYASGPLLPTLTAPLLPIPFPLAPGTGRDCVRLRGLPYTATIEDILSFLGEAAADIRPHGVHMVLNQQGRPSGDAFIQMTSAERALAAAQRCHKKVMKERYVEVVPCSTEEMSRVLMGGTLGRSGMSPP
# TAF15 = TAF15 (Homo sapiens, UniProt Q92804)
# RBM6 = biological target: T9, RBM6 (Homo sapiens, UniProt P78332)
# T9 sequence: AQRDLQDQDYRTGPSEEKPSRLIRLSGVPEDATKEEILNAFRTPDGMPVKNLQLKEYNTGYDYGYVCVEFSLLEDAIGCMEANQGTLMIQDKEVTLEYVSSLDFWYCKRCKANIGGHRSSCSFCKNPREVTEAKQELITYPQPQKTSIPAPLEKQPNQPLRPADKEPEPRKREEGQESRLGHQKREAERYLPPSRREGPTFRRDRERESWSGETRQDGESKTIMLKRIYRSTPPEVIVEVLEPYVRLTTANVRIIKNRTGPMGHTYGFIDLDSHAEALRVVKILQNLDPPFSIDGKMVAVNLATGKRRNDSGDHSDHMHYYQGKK
# RBM23 = biological target: T10, RBM23 (Homo sapiens, UniProt Q86U06)
# T10 sequence: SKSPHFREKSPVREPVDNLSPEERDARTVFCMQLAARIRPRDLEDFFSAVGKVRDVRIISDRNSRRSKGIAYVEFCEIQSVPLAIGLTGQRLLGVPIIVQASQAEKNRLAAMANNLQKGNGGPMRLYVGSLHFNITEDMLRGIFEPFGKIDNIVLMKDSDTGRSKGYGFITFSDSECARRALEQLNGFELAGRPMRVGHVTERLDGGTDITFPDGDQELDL
# KHDRBS2 = biological target: T11, KHDRBS2 (Homo sapiens, UniProt Q5VWX1)
# T11 sequence: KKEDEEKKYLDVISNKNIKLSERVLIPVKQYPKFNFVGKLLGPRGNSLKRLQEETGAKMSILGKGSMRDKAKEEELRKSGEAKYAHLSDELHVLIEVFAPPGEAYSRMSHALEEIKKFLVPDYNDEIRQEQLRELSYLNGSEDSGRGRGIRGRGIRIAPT
# RBM12B(1-3) = biological target: T12, RBM12B(1-3) (Homo sapiens, UniProt Q8IXT5)
# T12 sequence: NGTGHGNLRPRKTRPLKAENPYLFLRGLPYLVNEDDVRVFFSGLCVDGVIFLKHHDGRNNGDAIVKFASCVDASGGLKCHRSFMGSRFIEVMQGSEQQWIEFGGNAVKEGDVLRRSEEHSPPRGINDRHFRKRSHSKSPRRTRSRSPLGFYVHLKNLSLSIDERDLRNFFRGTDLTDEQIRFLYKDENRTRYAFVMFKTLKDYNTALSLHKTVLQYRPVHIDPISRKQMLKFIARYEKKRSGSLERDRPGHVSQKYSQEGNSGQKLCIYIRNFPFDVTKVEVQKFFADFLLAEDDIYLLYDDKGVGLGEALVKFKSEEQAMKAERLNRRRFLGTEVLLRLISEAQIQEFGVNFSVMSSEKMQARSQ
# RED1(2)/ADARB1 = RED1(2)/ADARB1 (Homo sapiens, UniProt P78563)
# Chain of RDBP (P18615 240-355): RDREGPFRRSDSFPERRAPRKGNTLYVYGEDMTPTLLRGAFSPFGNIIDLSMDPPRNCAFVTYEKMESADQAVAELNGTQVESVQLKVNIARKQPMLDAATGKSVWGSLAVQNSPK
# Chain of RBMXL3 (Q8N7X1 1-110): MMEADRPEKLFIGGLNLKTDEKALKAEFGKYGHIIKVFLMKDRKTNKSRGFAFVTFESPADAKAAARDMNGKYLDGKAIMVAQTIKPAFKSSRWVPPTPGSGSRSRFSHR
# Chain of ROD1(3-4) (O95758 340-552): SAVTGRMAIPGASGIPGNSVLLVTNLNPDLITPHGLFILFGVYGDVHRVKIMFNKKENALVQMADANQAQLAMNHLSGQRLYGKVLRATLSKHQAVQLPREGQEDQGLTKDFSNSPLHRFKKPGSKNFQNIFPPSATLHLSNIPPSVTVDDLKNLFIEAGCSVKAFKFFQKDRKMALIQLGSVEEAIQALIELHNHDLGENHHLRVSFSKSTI
# Chain of snRNP 70 (P08621 80-205): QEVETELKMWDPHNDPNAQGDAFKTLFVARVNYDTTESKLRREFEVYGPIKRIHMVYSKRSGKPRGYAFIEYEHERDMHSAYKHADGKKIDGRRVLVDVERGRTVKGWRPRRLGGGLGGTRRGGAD
# Chain of hnRNP K(3) (P61978 369-463): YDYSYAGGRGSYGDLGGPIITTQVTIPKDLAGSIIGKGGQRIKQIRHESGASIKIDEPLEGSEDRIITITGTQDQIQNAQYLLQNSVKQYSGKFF
# Chain of SRRP35 (Q8WXF0 1-120): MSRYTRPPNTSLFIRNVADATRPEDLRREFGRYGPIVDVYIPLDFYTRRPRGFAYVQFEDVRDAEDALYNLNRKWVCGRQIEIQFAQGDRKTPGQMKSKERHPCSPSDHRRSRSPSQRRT
# Chain of TAF15 (Q92804 215-340): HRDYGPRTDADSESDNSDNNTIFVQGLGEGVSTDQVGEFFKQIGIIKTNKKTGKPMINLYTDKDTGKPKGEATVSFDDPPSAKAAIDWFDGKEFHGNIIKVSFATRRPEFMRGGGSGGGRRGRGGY
Sequence,binding signal (RBMXL3),binding signal (ROD1(3-4)),binding signal (PSPC1),binding signal (TDRD10),binding signal (MASK-BP3),binding signal (TRA2A),binding signal (SFRS7),binding signal (snRNP 70),binding signal (SRRP35),binding signal (RDBP),binding signal (hnRNP K(3)),binding signal (RBM35A),binding signal (RKHD2(1-2)),binding signal (RBM35B),binding signal (TAF15),binding signal (RBM6),binding signal (RBM23),binding signal (KHDRBS2),binding signal (RBM12B(1-3)),binding signal (RED1(2)/ADARB1)
UGAGGUAGUAGGUUGUGUGGUU,1280 ± 38.3 fluorescence intensity,569 ± 20.9 fluorescence intensity,84.7 ± 9.68 fluorescence intensity,210 ± 41.3 fluorescence intensity,131 ± 1.63 fluorescence intensity,341 ± 41.5 fluorescence intensity,1968 ± 10.4 fluorescence intensity,1170 ± 58.7 fluorescence intensity,643.6 ± 5.9 fluorescence intensity,78.9 ± 4.14 fluorescence intensity,291 ± 3.08 fluorescence intensity,1439 ± 11.1 fluorescence intensity,680.7 ± 1.67 fluorescence intensity,287 ± 29.8 fluorescence intensity,662 ± 122 fluorescence intensity,453 ± 28.5 fluorescence intensity,678.5 ± 0.919 fluorescence intensity,1190 ± 18.7 fluorescence intensity,329 ± 27.9 fluorescence intensity,143.2 ± 0.375 fluorescence intensity
UGAGGUAGUAGGUUGUAUAGUU,500 ± 52.7 fluorescence intensity,92.7 ± 10.2 fluorescence intensity,,,26.2 ± 1.21 fluorescence intensity,25 ± 0.552 fluorescence intensity,896.5 ± 2.67 fluorescence intensity,179 ± 52.5 fluorescence intensity,206 ± 15.3 fluorescence intensity,25 ± 1.67 fluorescence intensity,52.1 ± 3.1 fluorescence intensity,521 ± 7.45 fluorescence intensity,509.4 ± 2.09 fluorescence intensity,31.4 ± 1.56 fluorescence intensity,54.7 ± 13.8 fluorescence intensity,20.3 ± 1.75 fluorescence intensity,162.15 ± 0.134 fluorescence intensity,388 ± 52.1 fluorescence intensity,44.5 ± 1.46 fluorescence intensity,25 ± 0.453 fluorescence intensity
UAGCUUAUCAGACUGAUGUUGA,308 ± 16.9 fluorescence intensity,94.4 ± 48.7 fluorescence intensity,,,,,1190 ± 28.1 fluorescence intensity,44 ± 10.4 fluorescence intensity,54.02 ± 0.29 fluorescence intensity,20.3 ± 0.262 fluorescence intensity,79.6 ± 1.76 fluorescence intensity,26.4 ± 2.09 fluorescence intensity,234 ± 5.59 fluorescence intensity,,,,26.5 ± 5.48 fluorescence intensity,463 ± 19.2 fluorescence intensity,,
